Records with an inconclusive call do not appear. Calls of active or inactive are those of the source. The call rests on the fitted dose curve; in most records, active means well fitted inhibition curve with a large enough effect; inconclusive means small, poorly fitted or top-dose-only effect; inactive means flat fitted curve, though single readings scatter.

Potency data for 26 molecules are collected here from PubChem BioAssay (NCATS).

What all share (experiment): qHTS profiling for inhibitors of Plasmodium falciparum proliferation (AID 504749); further: nearly all actives have a fitted effect of over 60% in size
Holding throughout (conditions): P. falciparum in erythrocytes, SYBR Green DNA, 72 h; series mostly up to 28.7 µM
A general note: qHTS replaces the single test concentration by a dilution series.

One experiment relates to CP185. The essentials: (§1)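 Infected RBCs, 0.3% parasitemia/2.5% Hct final; cpd 72 h, 37 C, 5% CO2; lysis buffer with saponin/triton/SYBR Green I, o/n RT dark; FI 485/535; norm. to artemisinin (0.29 uM) and DMSO.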
A further experiment relates to CP191. In a few lines: as §1
For the next experiment, the system named is CP192. The essentials:
as §1

For another experiment, the system named is CP194. In a few lines:
as §1

The subject of the next experiment is CP201. In a few lines:
as §1

A further experiment deals with CP203. In a few lines: as §1
A further experiment deals with CP211. In a few lines:
as §1

The test system of the next experiment is CP215. In a few lines:
as §1

The subject of the next experiment is CP217. In a few lines: as §1
The next experiment deals with CP237. In a few lines: as §1
Potency means the concentration at half of the fitted maximal effect.

Take `CC(O)CN(CCN(CC(C)O)CC(C)O)CC(C)O` (stereo unspecified): the Potency entry with CP185, with CP191, in the experiment on CP192, in the experiment with CP194, in the experiment on CP201 and in the experiment with CP203 was “inactive” each time. For the same molecule, the Potency entry in the experiment on CP211, in the experiment with CP215, in the experiment on CP217 and in the experiment on CP237 was “inactive” each time.

For the molecule `O=C(O)c1ccccc1-c1ccc(C(F)(F)F)cc1`, the Potency entry with CP185, in the experiment on CP191, in the experiment with CP192, in the experiment on CP194, in the experiment on CP201 and in the experiment with CP203 was “inactive” each time. In addition, the Potency entry in the experiment with CP211, in the experiment with CP215, in the experiment on CP217 and in the experiment with CP237 was “inactive” throughout.

`CC(C)(C)C(=O)NCCCC(=O)O`: the Potency result in the experiment on CP185, with CP191, with CP192, with CP194, in the experiment on CP201 and in the experiment with CP203 was “inactive” in each case. Further, the Potency result in the experiment on CP215, in the experiment with CP217 and in the experiment with CP237 was “inactive” throughout.

Consider `CCCCOc1cc(C(=O)OCCN(CC)CC)ccc1N`, for which the Potency entry in the experiment on CP185, in the experiment on CP191, in the experiment on CP192, in the experiment with CP194, in the experiment with CP201 and in the experiment on CP203 was “inactive” in each case. Besides, the Potency result with CP211, in the experiment with CP215, in the experiment with CP217 and in the experiment on CP237 was “inactive” each time.

On to `C[C@H]1O[C@@H](n2cc(F)c(=O)[nH]c2=O)[C@H](O)[C@@H]1O`, for which the Potency entry in the experiment on CP185, with CP191, in the experiment with CP192, in the experiment on CP194, in the experiment on CP201 and with CP203 was “inactive” in each case. For the same molecule, the Potency result in the experiment on CP211, in the experiment on CP215, in the experiment on CP217 and in the experiment on CP237 was “inactive” throughout.

As to `CC1(C)[C@@H]2CC[C@@]1(C)C(=O)C2`, the Potency result with CP185, in the experiment with CP191, in the experiment with CP192, with CP194, in the experiment on CP201 and with CP203 was “inactive” in each case. Moreover, the Potency entry in the experiment on CP211, in the experiment with CP215, with CP217 and in the experiment with CP237 was “inactive” in each case.

On to `CC1=C(/C=C/C(C)=C/C=C/C(C)=C/C(=O)O)C(C)(C)CCC1`, for which the Potency result in the experiment on CP185, with CP191, with CP192, in the experiment with CP194, in the experiment on CP201 and in the experiment with CP211 was “inactive” in each case. For the same molecule, the Potency entry in the experiment on CP215, in the experiment with CP217 and in the experiment on CP237 was “inactive” in each case.

Consider `NCCNCCNCCN`, for which the Potency entry in the experiment with CP185, with CP191, in the experiment with CP192, with CP194, with CP201 and with CP203 was “inactive” in each case. Besides, the Potency result in the experiment on CP211, with CP217 and in the experiment with CP237 was “inactive” throughout.

With `CCCCN(CCCC)CCCOC(=O)c1ccc(N)cc1`, the Potency result in the experiment on CP185, with CP191, in the experiment with CP192, in the experiment with CP194, with CP201 and in the experiment with CP211 was “inactive” each time. For the same molecule, the Potency result in the experiment with CP215, with CP217 and in the experiment with CP237 was “inactive” each time.

Regarding `CCCCOC(=O)c1ccc(O)cc1`, the Potency result in the experiment on CP185, in the experiment with CP191, in the experiment with CP192, in the experiment with CP194, with CP201 and in the experiment on CP203 was “inactive” each time. The Potency result in the experiment with CP211, in the experiment on CP215, in the experiment on CP217 and in the experiment with CP237 was “inactive” throughout.

For the molecule `O=c1cc[nH]c(=S)[nH]1`, the Potency result in the experiment with CP185, in the experiment with CP191, with CP192, in the experiment with CP194, in the experiment with CP201 and in the experiment on CP203 was “inactive” each time. Also, the Potency result with CP211, in the experiment on CP217 and with CP237 was “inactive” in each case.

Consider `NC1CCN(c2cccc(Cl)n2)CC1`, for which the Potency entry with CP185, in the experiment with CP191, in the experiment on CP192, in the experiment on CP194, in the experiment on CP201 and in the experiment with CP211 was “inactive” throughout. The Potency result in the experiment with CP215 and with CP217 was “inactive” throughout. In addition, the Potency in the experiment with CP237 is 12.6 µM (active).

Turning to `COC(=O)C1=C(C)NC(C)=C(C(=O)OC)C1c1ccccc1[N+](=O)[O-]`, the Potency entry in the experiment with CP185, with CP191, with CP192, in the experiment with CP194, with CP201 and in the experiment with CP211 was “inactive” in each case. The Potency result in the experiment on CP215, in the experiment on CP217 and in the experiment with CP237 was “inactive” in each case.

Take `C#CCN(C)Cc1ccccc1`: the Potency entry in the experiment on CP185, with CP191, with CP192, in the experiment on CP194, with CP201 and in the experiment with CP203 was “inactive” each time. The Potency entry with CP211, with CP217 and with CP237 was “inactive” in each case.

For the molecule `COc1ccc(S(=O)(=O)Nc2nnc(CC(C)C)s2)cc1`, the Potency result with CP185, with CP191, in the experiment on CP192, in the experiment on CP194, in the experiment on CP201 and with CP203 was “inactive” each time. Further, the Potency result with CP211, with CP215, in the experiment with CP217 and in the experiment with CP237 was “inactive” each time.

Consider `O=C(CCCN1CCN(c2ccccn2)CC1)c1ccc(F)cc1`, for which the Potency entry with CP185, in the experiment with CP191, in the experiment on CP192, in the experiment on CP194, in the experiment with CP201 and with CP211 was “inactive” in each case. Further, the Potency entry with CP215, with CP217 and in the experiment with CP237 was “inactive” each time.

Consider `O=C1O[C@H]([C@@H](O)CO)C(O)=C1O`, for which the Potency entry in the experiment on CP185, with CP191, in the experiment with CP192, with CP194, in the experiment with CP201 and in the experiment with CP211 was “inactive” in each case. Also, the Potency entry in the experiment with CP215, with CP217 and in the experiment on CP237 was “inactive” each time.

As for `CN(C)CCN(Cc1ccccc1)c1ccccn1`, the Potency entry with CP185, with CP191, in the experiment with CP192, in the experiment with CP194, in the experiment on CP201 and in the experiment with CP211 was “inactive” throughout. The Potency entry in the experiment on CP215 and with CP217 was “inactive” in each case. Moreover, the Potency in the experiment with CP237 is 5.01 µM (active).

Turning to `O=C1NS(=O)(=O)c2ccccc21`, the Potency result in the experiment with CP185, in the experiment with CP191, in the experiment with CP192, in the experiment with CP194, in the experiment with CP201 and in the experiment with CP211 was “inactive” in each case. The Potency entry in the experiment on CP215, with CP217 and in the experiment with CP237 was “inactive” in each case.

Consider `O=c1cc[nH]c(=O)[nH]1`, for which the Potency entry in the experiment with CP185, in the experiment with CP191, in the experiment with CP192, in the experiment on CP194, in the experiment on CP201 and in the experiment on CP211 was “inactive” in each case. For the same molecule, the Potency result in the experiment on CP215, in the experiment with CP217 and with CP237 was “inactive” throughout.

For `C[C@@H]1CN(c2c(F)c(F)c3c(=O)c(C(=O)O)cn(C4CC4)c3c2F)C[C@H](C)N1`, the Potency result with CP185, in the experiment with CP191, with CP192, in the experiment with CP194, with CP201 and in the experiment on CP211 was “inactive” each time. Further, the Potency entry in the experiment on CP215, in the experiment with CP217 and in the experiment with CP237 was “inactive” throughout.

On to `CC(=O)Oc1ccc(C2(c3ccc(OC(C)=O)cc3)C(=O)Nc3ccccc32)cc1`, for which the Potency result in the experiment with CP185, in the experiment with CP191, in the experiment on CP192, in the experiment with CP194, in the experiment with CP201 and in the experiment with CP211 was “inactive” each time. In addition, the Potency entry with CP215, in the experiment with CP217 and with CP237 was “inactive” in each case.

Consider `CCCCCCCCCCCCCCCCCCOCC(O)CO` (stereo unspecified), for which the Potency result with CP185, in the experiment with CP191, in the experiment on CP192, in the experiment with CP194, in the experiment on CP201 and in the experiment on CP211 was “inactive” each time. Moreover, the Potency result with CP215, in the experiment with CP217 and with CP237 was “inactive” in each case.

Take `O=C(O)CN1C(=O)c2cccc3cccc(c23)C1=O`: the Potency result with CP185, in the experiment with CP191, in the experiment on CP192, with CP194, in the experiment on CP201 and with CP211 was “inactive” each time. Also, the Potency result with CP215, with CP217 and in the experiment on CP237 was “inactive” throughout.

Take `CCCCC(CC)COC(=O)c1ccccc1O` (stereo unspecified): the Potency entry with CP185, in the experiment with CP191, in the experiment on CP192, with CP194, in the experiment on CP201 and with CP211 was “inactive” throughout. Besides, the Potency entry with CP215, in the experiment with CP217 and with CP237 was “inactive” in each case.

In the case of `N[C@@H](CSCCCO)C(=O)O`, the Potency entry in the experiment on CP185, with CP191, with CP192, in the experiment on CP194, with CP201 and in the experiment with CP211 was “inactive” in each case. For the same molecule, the Potency result with CP215, in the experiment with CP217 and in the experiment with CP237 was “inactive” throughout.
